Among the data in PubChem BioAssay AID800 (PCMD, 2007) are inhibition values, retold here.

In all, about 220,000 compounds went through this assay and about 650 (0.3%) were called active. For the sample, actives were picked, then their nearest neighbours and some compounds at random. Values without a mark were called inactive. Cut-off read from the data, not from the text of the source: active = inhibition above about 40%; inactive = the rest.

In the assay the target is Coagulation factor XII (Homo sapiens) (UniProt P00748). Nature of the assay: coagulation factor XIIa activity inhibition – biochemical, 1536-well, primary screen (AID 800).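 Note: 0% = enzyme with no compound and 100% = blank without enzyme.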 To be noted: purified FXIIa, Boc-QGR-AMC fluorogenic substrate, 2 h; at 5 µM; stronger effect = higher value.
Sequence of Coagulation factor XII (Homo sapiens) (P00748 20-372 limits assumed): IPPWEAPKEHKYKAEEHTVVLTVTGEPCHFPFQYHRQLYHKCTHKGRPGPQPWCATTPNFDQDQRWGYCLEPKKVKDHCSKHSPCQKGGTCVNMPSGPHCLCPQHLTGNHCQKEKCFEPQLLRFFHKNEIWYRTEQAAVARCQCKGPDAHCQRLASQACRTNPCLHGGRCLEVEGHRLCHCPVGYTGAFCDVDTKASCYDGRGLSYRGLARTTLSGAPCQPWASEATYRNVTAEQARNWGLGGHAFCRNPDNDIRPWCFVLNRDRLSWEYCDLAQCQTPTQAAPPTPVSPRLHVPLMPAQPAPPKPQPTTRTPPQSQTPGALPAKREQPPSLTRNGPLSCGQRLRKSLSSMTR
Sequence of Coagulation factor XII (Homo sapiens) (P00748 373-615 limits assumed): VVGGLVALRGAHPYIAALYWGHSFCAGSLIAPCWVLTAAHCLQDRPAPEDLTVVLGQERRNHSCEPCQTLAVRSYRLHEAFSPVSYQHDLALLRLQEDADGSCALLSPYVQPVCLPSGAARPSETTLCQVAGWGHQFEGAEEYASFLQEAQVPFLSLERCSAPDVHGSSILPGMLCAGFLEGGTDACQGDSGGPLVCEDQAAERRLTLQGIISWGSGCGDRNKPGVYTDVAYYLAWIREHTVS
In the case of `CCOc1ccc(C2c3[nH]c4ccccc4c3CCN2Cc2cccn2-c2ncccn2)cc1` (configuration not stated), the inhibition was 4.53%.

On to `O=C(CS(=O)(=O)c1cn(Cc2ccc(Cl)cc2)c2ccccc12)N1CCOCC1`, for which the inhibition is 45.4% (active).

On to `O=C(CSC(=S)N1CCCCC1)c1c(F)cccc1F`, for which the inhibition is 6.72%.

In the case of `C=CCn1c(=S)sc2c(=O)[nH]c(C)nc21`, the inhibition was 1.68%. For the compound `COc1ccc2c(c1)c1ncn(Cc3ccccn3)c(=O)c1n2C`, the inhibition was -1.96%. With `CC(C)c1nc(SCC(=O)NC(=O)NC(C)(C)C)n[nH]1`, the inhibition is 12.8%. With `O=c1[nH]c(CSc2ccccc2)nc2c1oc1ccccc12`, the inhibition was 7.45%. To `C[C@H](NC(=O)c1nc[nH]c1C(=O)N[C@@H](C)C(=O)OC(C)(C)C)C(=O)OC(C)(C)C` belongs 12.4%. Regarding `CCOC(=O)CC1C(=O)NCCN1c1nc2c(C)cccn2c(=O)c1/C=C1\SC(=S)N(C(C)CC)C1=O` (configuration not stated), the inhibition was 14%. The same measure for `C/C=N/N(c1ccccc1)c1ccccc1`: 4.81%; for `COC(=O)CCCC1=CC2=CC(=O)C(C)(OC(=O)c3cccs3)C(=O)C2=CN1CC(C)C` (configuration not stated): 7.73%.

`COc1ccc(Cl)cc1S(=O)(=O)N1CCC(O)(c2ccc(Cl)cc2)CC1`: the inhibition was 3.43%. For the compound `S=c1[nH]nc(-c2cc(-c3ccccc3)n[nH]2)n1/N=C/c1c2ccccc2cc2ccccc12`, the inhibition was 8.1%. Turning to `Brc1ccc(-c2nn[nH]n2)cc1`, the inhibition was 12.5%. As for `COc1ccccc1-c1c(C#N)c(N)nc2c1CCC2`, the inhibition was -2.02%. To `CC/C(=N\NC(=S)NC(C)C)c1ccc(OC(F)F)cc1` belongs 52.2% (active); to `Cc1cc(NC(=O)c2cccc(N3C(=O)CCC3=O)c2)no1`, 16.7%. On to `CCOc1cc(CO)ccc1OCC(=O)N1CCCCC1`, for which the inhibition is 52.6% (active). With `CN(C)S(=O)(=O)c1ccc(NC(=O)COC(=O)Cn2[nH]c(=O)c3ccccc3c2=O)cc1`, the inhibition is -3.32%.

As for `COc1c(O)cc2oc(-c3ccc(O)c(O)c3)cc(=O)c2c1O`, the inhibition is 2.88%.

For `CC1CC(C)(C)n2c(O)c(N=NC(N)=S)c3cccc1c32` (configuration not stated), the inhibition was 30.2%. The same measure for `O=C(CN1C(=O)CC(c2ccccc2)=Nc2ccccc21)NC1CCCCC1`: 12.2%. To `COC(C[C@@H](O)[C@H](C)[C@H](O)COCc1ccccc1)OC` belongs 4.52%; to `c1ccc(-n2cccc2)c(N2CCCCC2)c1`, 46.9% (active); to `O=C(O)CCn1c(O)c(C=C2N=c3ccccc3=N2)sc1=S`, 12.8%.

With `C/C=C(/C)C(=O)O[C@@H]1c2cc3c(c4c2[C@@]2(CO4)C(=O)C(OC)=C(OC)C=C2C[C@@H](C)[C@H]1C)OCO3`, the inhibition was 12.9%. `O=C(NNC(=S)NCc1ccccc1)c1ccc(OC(F)F)cc1`: the inhibition was -6.41%.

On to `Cc1nc(=O)c(-c2ccccc2)c(C)n1-c1ccc(Br)cc1`, for which the inhibition was 7.02%. As to `O=C(NN1C(=O)C2CCCCC2C1=O)c1ccco1` (configuration not stated), the inhibition was 5.14%. As for `CSCC[C@H](NC(=O)NC1CCCC1)C(=O)O`, the inhibition is 0.35%. To `CCOc1c(Nc2cccc(Cl)c2)c(=O)c1=O` belongs 8.16%; to `O=C(Nc1ccc(F)cc1)c1cc2c(s1)CCCC2`, 8.77%; to `CCN(CC)CCC(c1ccc2c(c1)OCO2)c1c(OC)cc(OC)c2c(-c3ccccc3)cc(=O)oc12` (configuration not stated), 8.45%.

Consider `CCCC[C@@H]1CN=C(N)N1CCc1cc(C(F)(F)F)cc(C(F)(F)F)c1`, for which the inhibition is 2.17%. As for `COC(=O)CSc1ncnc2c1cnn2-c1ccc(C)cc1C`, the inhibition is 5.55%. Take `Cc1ccccc1Nc1c(-c2ccccc2)nc2ncccn12`: the inhibition is 5.54%. With `O=C(NNC(=S)NC1CC2CCC1C2)c1ccc(Cl)cc1` (configuration not stated), the inhibition was 7.4%.

As to `CC(C)C(=O)N1CCC2(CC1)Oc1ccc(F)cc1C(=O)C21CC(c2ccccc2)=NO1` (configuration not stated), the inhibition was 8.49%.

As to `FC(F)(F)c1ccnc(Oc2ccc(C3=NCCS3)cc2)c1`, the inhibition is 9.29%. For the compound `C=C(C)C(=O)O[C@H]1C/C(C)=C\C(=O)/C=C(\C)[C@H](O)[C@@H]2OC(=O)C(=C)[C@@H]21`, the inhibition was 8.34%. The same measure for `CCc1ccc[n+](-c2nc([O-])sc2C=O)c1`: 9.94%; for `NC(=O)c1nnsc1-c1ccc(-c2snnc2C(N)=O)cc1`: -1.04%; for `O=C(O)C1=C[C@H](c2cccs2)C[C@H](OCCCCO)O1`: 7.11%. Consider `O=c1cc(CCl)nc2scc(-c3ccccc3)n12`, for which the inhibition is 6.87%. `CC(=O)c1ccc(NC(=O)C2CC(=O)Nc3nc4ccccc4n32)cc1` (configuration not stated): the inhibition was 8.34%. To `CCN1CC(CN(C)Cc2nc(-c3ccc(Cl)cc3)no2)CC1=O` (configuration not stated) belongs 7.51%; to `NC(=O)CC(NC(=O)Cc1cccc2ccccc12)c1ccc(NCc2cc(F)ccc2F)c([N+](=O)[O-])c1` (configuration not stated), 3.78%; to `CCN(CC)C(=O)CC(c1ccc2c(c1)OCO2)c1c(OC)cc(OC)c2c(-c3ccccc3)cc(=O)oc12` (configuration not stated), -2.49%.

`O=C(Nc1ccc(N2CCN(C(=O)c3ccccc3)CC2)c(Cl)c1)c1ncn[nH]1`: the inhibition is 7.54%.

For the compound `COc1ccc(C2/C=C\CN(S(=O)(=O)c3cccs3)CC(=O)N2Cc2ccc(F)cc2)cc1` (configuration not stated), the inhibition is 9.45%. The same measure for `COc1ccc(SCCN2CCN(CC(C)C)CCC2=O)cc1`: 7.64%. With `CC1Cc2ccccc2N1S(=O)(=O)c1ccc(Cl)nc1` (configuration not stated), the inhibition is 1.69%. Regarding `CN(C)/C=C/c1c(C#N)c(=O)ncn1Cc1ccccc1`, the inhibition is 53% (active). Regarding `C=C(C)C(=O)Nc1cccc(C2=NOC3(C2)C[C@H](C(N)=O)N(C(=O)C(c2ccccc2)c2ccccc2)C3)c1` (some centres not stated), the inhibition was 0.36%. Consider `O=C(COC(=O)CCc1nc2ccccc2c(=O)[nH]1)Nc1ccc(N2CCOCC2)cc1`, for which the inhibition was 1.95%. For the compound `Cc1nc(C(=O)NCc2ccccc2)sc1C1(C)CC(c2cccnc2)=NO1` (configuration not stated), the inhibition was 6.55%. Turning to `c1ccc(-c2cc(N3CCCCC3)c3ccccc3n2)cc1`, the inhibition is 16%.
